Most compounds without a hit are left out; they make up all but 5.3% or so of the library.
FMDV inh = foot and mouth disease virus antiviral activity | FMDV antiviral cell-based qHTS | Potency, µM (top dose mostly 57.9 µM), for the others: at the top dose activity change, negative = inhibition, hits mostly inhibitors | 410,000 compounds, 1.2% hits; calls by dose curve; tested in HEK293T cells; further: read-out not given here; nearly all actives have a fitted effect of over 45% in size
Lassa entry inh = inhibitors of Lassa virus binding or cell entry; Lassa virus pseudotype entry inhibition, cell reporter; Potency, µM (doses to about 37.9 µM), inactives show top-dose activity change, negative = inhibition, actives largely listed as inhibitors; 300,000 compounds, 1.2% hits; calls by dose curve; tested in HEK293 cells; further: nearly all actives have a fitted effect of over 50% in size
HCV inh = blocks hepatitis C virus; Huh7.5.1 HCVcc-Cre infection, luciferase reporter, 44 h; Potency, µM (series often up to 41.8 µM), without a hit: at the top dose activity change, negative = inhibition, actives largely listed as inhibitors; 340,000 compounds, 3.4% hits; AID 651820; active means well fitted inhibition curve with a large enough effect; inconclusive means small, poorly fitted or top-dose-only effect, or another doubt; inactive means no such curve, though single readings can be large or run the other way
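After 44 h co-culture of compound, cells and HCVcc-Cre (~0.5 moi), substrate is added for 15 min at room temperature and luciferase measured over 15 sec. Cells were seeded at 1,000/well and pre-cultured 4 h.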
MARV entry inh = blocks Marburg virus binding to or entry into cells; 300,000 compounds, 1.8% hits; Potency, µM (top dose mostly 37.8 µM), for the others: top-dose activity change, negative = inhibition, most hits filed as inhibitors; AID 540276; Marburg virus pseudotyped entry inhibition, cell reporter; calls by dose curve; tested in HEK293 cells
VACV mCherry inh = inhibitors of vaccinia virus infection (mCherry reporter signal); Vaccinia virus mCherry reporter infection, fluorescence; 310,000 compounds, 0.63% hits; AID 720579; Potency, µM (doses to about 36.5 µM), for the others: at the top dose activity change, negative = inhibition, most hits filed as inhibitors; calls by dose curve; tested in A549 cells; further: nearly all actives have a fitted effect of over 35% in size
Vaccinia Venus = inhibitors of vaccinia virus (Venus reporter). Vaccinia virus Venus reporter expression, fluorescence. Potency, µM (series often up to 36.5 µM), for inactives: at the top dose activity change, negative = inhibition, hits mostly inhibitors. 330,000 compounds, 0.46% hits; calls by dose curve; tested in A549 cells; further: nearly all actives have a fitted effect of over 30% in size
Starred values were filed as active, the others as inactive; i = inactive; ? = inconclusive; / = no result shown; ! = repeats disagree; [ ] = dose if it differs, or a comment. On the % scale 0 is the no-effect control and ±100 the full control effect; potency means the concentration at half of the fitted maximal effect.

SMILES	FMDV inh	Lassa entry inh	HCV inh	MARV entry inh	VACV mCherry inh	Vaccinia Venus
COc1ccc(-n2nc3c(N4CCC(C(=O)NCc5ccccc5C)CC4)nnc(C)c3c2C)cc1	-11.4%	?	11.2µM*	?	-12.3%	?
COc1ccc(O)c(CN2CCCN(c3nc(C)c4cc(C)c(C)cc4n3)CC2)c1	4.7%	/	/	/	-0.9%	-7.8%
CC(C)CCn1c(Oc2ccccc2F)nc2c1c(=O)n(C)c(=O)n2C	?	-21.6%[46.1 µM]	/	/	-18.4%	-12.5%
C=CCn1cc(C(=O)NCc2ccc3c(c2)OCO3)c(=O)c2cc(S(=O)(=O)N(CC)CC)ccc21	-14.6%	0.708µM*	?	?	-23.8%	-22.1%
COc1ccc(CN(C2CCCC2)S(=O)(=O)c2ccc(-n3cnnn3)cc2)cc1	-11.7%	-23.3%	?	?	?	-29.1%
Cc1ccc(CN2CCC(CNC(=O)c3ccc(NC(=O)C4=CSCCO4)cc3)CC2)cc1	-0.2%	/	12.6µM*	/	/	/
CCCCOC(OCCCC)[C@H](O)CSc1ccc2ccccc2c1	/	/	/	-28.4%[14.2 µM]	/	/
Cc1c(C(=O)N2CCOc3ccc(Cl)cc3C2)sc2ncnc(NCCc3ccccn3)c12	-23.1%	/	/	/	i	-3.8%
Cc1cc2c(NCc3ccccc3)ncnc2s1	?	8.5%[46.1 µM]	7.94µM*	?	-12.4%	-17.3%
CN(c1cccc(NC(=O)CN(c2ccc(C34CC5CC(CC(C5)C3)C4)cc2)S(C)(=O)=O)c1)S(C)(=O)=O	/	7.3µM*	?	18.3µM*	?	?
CCc1cccc(OCC(=O)Nc2ccc(C)c(S(=O)(=O)N3CCCCCC3)c2)c1	?	?	8.91µM*	?	?	-14.3%
CN1CCN(S(=O)(=O)c2ccc(NC(=O)Nc3cccc(Cl)c3)cc2)CC1	13.3%	?	7.94µM*!	?	/	?
Cc1cnc(NC(=O)c2nn(C)cc2[N+](=O)[O-])s1	-12.6%	2.4%[46.1 µM]	?	2.0%[46.1 µM]	-19.3%	-29.1%
COc1ccc(CNC(=O)c2cc(-c3cccs3)nc3ccccc23)c(OC)c1	?	-16.9%[46.1 µM]	/	-15.2%[46.1 µM]	-8.9%	5.4%
Cc1cc(F)ccc1N1CCC(N2CCN(CCC(C)C)C(CCO)C2)CC1 (centres undefined)	0.0%	?	10µM*	?	?	?
CC1(C)NCCN2C(=O)CS[C@H]21	/	/	/	15.8%[46.1 µM]	/	/
COc1ccc(S(=O)(=O)n2nc(-n3c(C)ccc3C)c3c(F)cccc32)cc1OC	-25.6%	?	?	8.91µM*	-19.8%	-17.9%
COc1ccc2c(c1)-c1nc(-n3ncc(C(=O)NC(C)(C)CO)c3C3CC3)ncc1CC2	-19.7%	/	/	/	-17.5%	-1.4%
CC(C)CNC(=O)c1cc2nc(C3CC3)cc(C(F)(F)F)n2n1	12.8%	-0.6%	7.94µM*	-6.7%	/	/
COc1ccccc1-c1noc2c1C(=O)N(Cc1cn(-c3ccccc3OC)nn1)CC2	?	/	/	/	18.2%	-2.6%
CCc1ccc(N(C(=O)c2snc(C(N)=O)c2N)C(C(=O)NC2CCCC2)c2ccco2)cc1 (centres undefined)	5.5%	?	?	7.94µM*	-18.2%	-15.6%
CCOc1ccc(/C=C/c2nc(C#N)c(Nc3ccc(OCC)cc3)o2)cc1	-4.6%	?	/	12.0%[46.1 µM]	-13.1%	-11.3%
CCC1Oc2ccc(C)cc2N(CC(=O)NCc2ccc(F)cc2)C1=O (centres undefined)	3.5%	-6.4%[46.1 µM]	/	/	-6.0%	-17.5%
C=CCOC(=O)N[C@@H](CCc1ccccc1)C(C(C)=O)C(C)=O	/	/	/	-15.7%[14.2 µM]	/	/
Cc1cccc(Nc2nc(-c3ccc(F)cc3)cs2)n1	0.0%	12.6µM*	?	?	-14.4%	-17.6%
COC(C[C@@H](O)CC(=O)COCc1ccccc1)OC	-11.1%	/	2.82µM*	/	-10.1%	-2.3%
CCN(c1ccccc1)S(=O)(=O)c1ccc(Cl)c(NC(=O)Nc2ccc(Cl)cc2C#N)c1	0.0%	?	?	?	11.2µM*	10µM*
Cc1cccc(Cn2ncc(Cl)c(Cl)c2=O)c1	?	?	3.55µM*	?	/	/
COc1cccc(CN2CCN(C3CCN(c4cccc(C)c4C)CC3)CC2CCO)c1 (centres undefined)	?	/	11.2µM*	/	/	/
CN1C(=O)/C(=C/C=C/c2ccco2)C(=O)NC1=S	?	/	6.5%	/	16.7%	58.4%

Compound activity from PubChem.
